Lamin A splicing = LMNA splicing modulation; Potency, µM (series often up to 46.1 µM), inactives show top-dose ratio change, negative = inhibition, actives largely listed as inhibitors; hit rate 0.01% among 200,000; HeLa LMNA splicing GFP/RFP minigene ratio, 48 h; active = well fitted inhibition curve with a large enough effect in the signal ratio, with a control signal flat, not every such curve was filed as active; inconclusive = small, poorly fitted or top-dose-only effect, or effect the other way, or a change in a side signal; the % refers to the signal ratio; also: % is scaled to controls: 0 for no effect and ±100 for the full control effect
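S3 HeLa cells stably expressing lamin A-EGFP splicing minigene plus DsRed2, 600 cells/well, 48 h compound exposure at 37C. Laser-scanning cytometry; analysed as GFP (500-530 nm)/RFP (575-640 nm) total intensity ratio; 0.5% DMSO vehicle.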
ALDH1A1 inh = ALDH1A1 (human) enzyme inhibition | P00352 | Purified ALDH1A1, NADH fluorescence, propionaldehyde substrate | Potency, µM (highest dose often 75.3 µM), inactives show at the highest dose activity, negative = inhibition, actives largely listed as inhibitors | hit rate 7.3% among 220,000; active = well fitted inhibition curve with a large enough effect, not every such curve was filed as active; inconclusive = small, poorly fitted or top-dose-only effect, or another doubt; inactive = no such curve, though single readings can be large or run the other way;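 also: plate controls were no enzyme wells and a reference inhibitor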
Target sequence (P00352 whole entry, looked up): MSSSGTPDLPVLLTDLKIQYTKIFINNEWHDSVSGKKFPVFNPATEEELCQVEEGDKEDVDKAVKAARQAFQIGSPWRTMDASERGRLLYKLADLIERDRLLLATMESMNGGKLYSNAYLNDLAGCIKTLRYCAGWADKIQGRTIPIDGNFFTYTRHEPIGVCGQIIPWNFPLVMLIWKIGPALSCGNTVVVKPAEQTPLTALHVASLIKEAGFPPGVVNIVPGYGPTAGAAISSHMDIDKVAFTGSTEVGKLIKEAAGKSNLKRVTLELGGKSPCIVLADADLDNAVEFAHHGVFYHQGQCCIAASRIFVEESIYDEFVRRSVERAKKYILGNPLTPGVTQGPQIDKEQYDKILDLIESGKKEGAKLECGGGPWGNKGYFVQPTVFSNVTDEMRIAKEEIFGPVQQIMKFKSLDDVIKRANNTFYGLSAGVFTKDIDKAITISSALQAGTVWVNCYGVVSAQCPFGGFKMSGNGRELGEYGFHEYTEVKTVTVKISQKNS
KinaseGlo FLuc = counter-screen: inhibitors of Kinase-Glo firefly luciferase; Potency, µM (top dose mostly 38.3 µM), without a hit: at the highest dose activity change, negative = inhibition, actives largely listed as inhibitors; Q27757; AID 1379; hit rate 0.28% among 200,000; Kinase-Glo luciferase, ATP luminescence, 8 min; also: % is scaled to controls: 0 for no effect and ±100 for the full control effect; nearly all actives have a fitted effect of over 60% in size
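Luminescence was the read-out, taken after 8-minute incubation at ambient temperature. Luciferase turned over luciferin with 10 uM ATP in imidazole pH 7.2 buffer containing KCl, MgCl2, Tween 20 and BSA.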
HPGD inh = inhibitors of human 15-hydroxyprostaglandin dehydrogenase (HPGD); P15428; purified HPGD, NADH fluorescence kinetic, PGE2 substrate; Potency, µM, inactives show top-dose activity change, negative = inhibition, most hits filed as inhibitors; hit rate 4.3% among 150,000; AID 894; active = well fitted inhibition curve with a large enough effect, not every such curve was filed as active; inconclusive = small, poorly fitted or top-dose-only effect, or another doubt; inactive = no such curve, though single readings can be large or run the other way; also: % is scaled to controls: 0 for no effect and ±100 for the full control effect
Target sequence (P15428 whole entry, looked up): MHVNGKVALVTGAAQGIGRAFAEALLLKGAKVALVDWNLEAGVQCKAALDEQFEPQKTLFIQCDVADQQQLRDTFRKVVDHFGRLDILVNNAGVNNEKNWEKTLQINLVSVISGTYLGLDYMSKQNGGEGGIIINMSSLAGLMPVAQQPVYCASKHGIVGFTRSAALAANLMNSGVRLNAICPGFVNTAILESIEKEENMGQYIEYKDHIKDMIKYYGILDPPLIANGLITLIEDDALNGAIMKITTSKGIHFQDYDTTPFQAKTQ
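NADH formation kinetics: reaction with 30 uM PGE2 and 1 mM NAD+ (final), 20 nM enzyme, Tris-HCl pH 8 with Tween 20, after 15 min compound preincubation at room temperature. Fluorescence change, last versus first of five reads.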
HTT aggregate = inhibitors of mutant huntingtin aggregate formation in PC12 cells; AID 1688; Potency, µM (highest dose often 46.1 µM), for inactives: top-dose activity change, negative = inhibition, hits mostly inhibitors; hit rate 1.1% among 220,000; PC12 HttQ103-GFP aggregates, Acumen cytometry, 40 h; also: % is scaled to controls: 0 for no effect and ±100 for the full control effect; nearly all actives have a fitted effect of over 60% in size
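PC12 cells with ecdysone-inducible HTT exon1 Q103-GFP, induced by 100 nM tebufenozide, given compounds in a concentration series. GFP aggregates (1–25 um, 6 SD above background) counted in lysates by laser-scanning cytometry, 488 nm excitation.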
HTT ATP protect = cytoprotection in Huntington HTT-Q103 PC12 cell model | hit rate 0.14% among 230,000 | PC12 HTT-Q103 induced, cytoprotection, ATP luminescence, 40 h | Potency, µM (series often up to 56.4 µM), inactives show cytoprotection (ATP increase), hits mostly activators; also: % of control where 0% means no effect; nearly all actives have a fitted effect of over 45% in size
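PC12 cells stably carrying ecdysone-inducible Htt exon 1 (Q103)–GFP were induced with 100 nM tebufenozide (final) alongside library compounds in a dose series. Cytoprotection was scored as retained ATP by ATPlite luminescence.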
Active calls of the source: *; ? = inconclusive; . = not tested or not shown; [ ] = remark or other dose. Shown are actives, neighbours in structure and some others; about 9% of the full set was active somewhere. Unless noted, calls follow the shape of the dose curve; as a rule, active = well fitted curve in the direction sought with a large enough effect; inconclusive = small, poorly fitted or top-dose-only effect, or another doubt; inactive = no such curve, though single readings can be large; an effect the other way counts as inactive or inconclusive. Potency is read from the fitted curve at half-maximal effect.

SMILES	Lamin A splicing	ALDH1A1 inh	KinaseGlo FLuc	HPGD inh	HTT aggregate	HTT ATP protect
CCC(C)NC(=S)N1CCN(C(c2ccccc2)c2ccccc2)CC1 (configuration not stated)	?	?	2.0%	-14.7%	2.2%	-7.6%[10 µM]
CCOC(=O)CN1C2=NCCCN2c2ccccc21	.	5.9%	-0.8%	.	.	.
Cc1c(C(=O)OCC(=O)Nc2ccc3c(c2)OCO3)cccc1[N+](=O)[O-]	-16.7%	8.91µM*	-0.8%	-10.8%	8.0%	-6.4%[10 µM]
O=C(CSc1ccccn1)N1CCc2ccccc21	?	?	-29.0%	.	29.8%	-124.8%
Cc1ccc(-c2ccc(/C=C3\C(=O)ON=C3c3ccccc3)o2)c([N+](=O)[O-])c1	?	8.91µM*	2.3%	1.26µM*	-16.1%	-34.5%
CCCOc1nc2c(c(=O)n(C)c(=O)n2C)n1Cc1cccc2ccccc12	?	?	1.3%	-5.6%	12.6µM*	-88.4%
O=c1cc(Cl)c(-c2ccccc2)n[nH]1	-27.6%	0.2%	-2.9%	28.2µM*	5.6%	-11.2%
O=C(COc1ncnc2ccccc12)Nc1cccc(S(=O)(=O)N2CCOCC2)c1	-2.2%	8.4%	1.7%	-7.1%	-7.8%	7.6%[10 µM]
Cc1ccc(NS(=O)(=O)c2cc([N+](=O)[O-])ccc2NNC(=S)Nc2cccc(Cl)c2)c(C)c1	?	0.282µM*	-24.1%	28.2µM*	10.9%	31.1%[10 µM]
CC(=O)OCCNC(=O)c1cccnc1	12.7%	5.4%	7.6%	-8.5%	8.7%[9.22 µM]	-12.9%
Fc1ccc(/C=N/Nc2nc3ccccc3[nH]2)cc1F	.	6.8%	0.6%	.	?	-67.2%
C=C(C)COc1ccc2c(C)c(CC(=O)OC)c(=O)oc2c1C	?	?	-2.3%	?	11.2µM*	-2.9%[10 µM]
Cc1cc(C(=O)CSc2nnc(-c3ccco3)o2)c(C)n1-c1ccc2c(c1)OCCO2	-10.4%	-8.0%	12.2%	-14.7%	8.91µM*	10.2%[10 µM]
CCOc1c(Cl)cc(CNC(C)(C)CC(C)(C)C)cc1OC	-3.0%	15.4%	-3.7%	-3.0%	5.4%	-15.8%
Oc1ccccc1/C=N/NC(=S)NC1CC2C=CC1C2 (configuration not stated)	?	25.1µM*	.	.	2.4%[9.22 µM]	-10.6%[10 µM]
O=C(CN1CCN(c2ccccn2)CC1)NC1CCCC1	-8.2%	25.1µM*	3.3%	-23.1%	.	-6.9%[10 µM]
CCOc1cc(/C=C2\SC(=O)N(CC(=O)Nc3ccccc3F)C2=O)cc([N+](=O)[O-])c1O	23.6%[46 µM]	?	-2.6%	.	23.3%[9.22 µM]	-1.2%[10 µM]
COc1ccc(N(CCC#N)C(=O)/C(C#N)=C/c2cccs2)cc1	9.9%[46 µM]	14.1µM*	1.8%	.	16.3%	-8.4%
O=C(COc1ccc(Br)cc1)N(Cc1ccccc1)c1ccccn1	5.8%	5.7%	-1.3%	-5.8%	8.6%	.
COC(=O)c1ccccc1NC(=O)c1nc(-c2ccc(C)cc2)n2c1CCCCC2	3.4%[46 µM]	.	.	.	.	.
CC(=O)Oc1ccc(/C=N/NC(=O)CCSc2ccccc2)cc1	?	-8.8%	7.6%	.	-11.3%	-33.5%
CO[C@H]1COC(=O)C/C=C\[C@H](C)[C@@H](OC)COC(=O)C/C=C\[C@@H]1C	.	1.9%[13.5 µM]	.	.	.	15.8%[10 µM]
Cc1ccc(-c2nc3cnccn3c2Nc2ccc3c(c2)OCO3)o1	-9.3%	14.1µM*	1.7%	-28.6%	-2.9%	0.7%[10 µM]
CC1CN(C(=O)c2cccc(COc3ccc(Br)cc3)c2)CC(C)O1 (configuration not stated)	?	-4.1%	0.3%	-6.8%	-0.3%	-17.9%[0.074 µM]
Cc1sc2nc(SCC(=O)C(C)(C)C)n(Cc3ccco3)c(=O)c2c1C	?	?	-6.3%	-26.1%	-15.7%	-49.0%
SMILES	Lamin A splicing	ALDH1A1 inh	KinaseGlo FLuc	HPGD inh	HTT aggregate	HTT ATP protect
O=C(NCc1ccccc1Cl)c1cnc2n(c1=O)CCS2	1.2%	14.1µM*	2.8%	-24.7%	-3.4%	-4.2%
CCCCn1c(SCc2ccc(C(=O)OC)o2)nc2cc(S(N)(=O)=O)ccc21	?	25.1µM*	-3.2%	-24.6%	7.0%	-2.7%[10 µM]
NC(=S)NCCCC(N)C(=O)O (configuration not stated)	7.0%	2.51µM*	-2.2%	-24.8%	.	.
O=C(OCC(=O)c1c[nH]c2ccccc12)c1ccc([N+](=O)[O-])s1	.	0.708µM*	5.6%	.	18.8%	-7.0%
COc1ccc(C)cc1NC(=O)C(OC(=O)C1CC1)c1ccccc1 (configuration not stated)	-18.2%[46 µM]	3.98µM*	2.5%	.	-2.1%	-8.5%
Cc1ccnc(Nc2nc3ccccc3o2)n1	?	-0.8%	12.6µM*	-13.2%	-1.5%	-16.4%[10 µM]
COc1ccc(OC)c(-n2c(=S)[nH]c3cc(C(=O)NCCCN4CCCC4=O)ccc3c2=O)c1	9.2%	-9.9%	-0.7%	-0.6%	?	5.9%
CCC(=O)/C=C1\Sc2ccc(OC)cc2N1CC	18.7%	?	-1.2%	28.2µM*	?	-19.1%[10 µM]
N#Cc1cccc(-c2cc(NCc3cccs3)ncn2)c1	?	?	-5.3%	?	.	-14.3%
COc1ccc(Br)cc1/C=c1\sc2nc(-c3ccco3)nn2c1=O	7.2%	28.2µM*	1.1%	14.1µM*	5.5%	14.6%[10 µM]
O=C(Cc1ccccc1Cl)NC1(O)C(=O)c2ccccc2C1=O	16.7%[46 µM]	1.12µM*	.	.	-17.5%[9.22 µM]	-10.5%[10 µM]
S=c1[nH]nc(-c2cccs2)n1Cc1ccccc1	?	?	-1.8%	.	12.0%	15.4%[10 µM]
C=CCn1c(SCC(=O)NC2CCCC2)nc2scc(-c3ccco3)c2c1=O	14.5%	7.94µM*	18.4%	?	?	-8.2%[10 µM]
CC/C(=C\C(=O)c1ccncc1)Nc1ccc(Br)cc1	2.0%	?	-0.3%	-7.7%	-14.7%	-2.1%
CCCCCCCCNC(=O)/C(C#N)=C/c1ccc2c(c1)OCCO2	-5.6%	?	2.2%	?	14.4%	-4.1%[10 µM]
Cc1ccc(NS(=O)(=O)c2cc(C(=O)N3CCOCC3)ccc2C)cc1	1.6%	-9.5%	-2.2%	-6.6%	-6.4%	-4.3%[10 µM]
COc1nnc(-c2ccc(N3CCOCC3)c(NC(=O)c3ccc(C)cc3)c2)c2ccccc12	?	?	-1.8%	?	?	7.9%
CC(=O)OCC1=C(C(=O)O)N2C(=O)[C@@H](NC(=O)Cc3cccs3)[C@H]2SC1	9.5%	-4.4%	-4.4%	-15.7%	-6.8%	?
CCN(CC)c1ccc2c(C)c(Cl)c(=O)oc2c1	1.5%[46 µM]	?	-0.4%	.	?	?
O=C(Oc1ccc(N(C(=O)c2ccncc2)S(=O)(=O)c2ccc(F)cc2)cc1)c1ccncc1	2.7%[46 µM]	1.2%	-0.4%	.	7.1%	1.4%
